Assay results taken from the supplement of paper PMC13380429.

Experiments:
[1] = tested on: Vero E6 infected with SARS-CoV-2; assay: morphology score (similarity to uninfected cells); higher = more like uninfected cells; conditions: 24 h
[2] = tested on: Vero E6 infected with SARS-CoV-2; assay: SARS-CoV-2 infection rate relative to infected DMSO; higher = more infection, active = 60 or less; conditions: 24 h

Compound	morphology score [1]	SARS-CoV-2 infection rate [2]
Nc1ccn([C@@H]2O[C@@](CO)(CCl)[C@@H](O)[C@H]2F)c(=O)n1 (10 µM)	-0.0112	104% (inactive)
CC1(COc2ccc(CC3SC(=O)NC3=O)cc2)CCCCC1 (centres undefined) [ciglitazone] (10 µM)	0.036	110% (inactive)
C[C@]1(O)C[C@@H](c2nc(-c3ccc4ccc(-c5ccccc5)nc4c3)c3c(N)nccn32)C1 [linsitinib] (10 µM)	0.275	88.5% (inactive)
COC(=O)C1=C(C)NC(C)=C(C(=O)OC2CCCN(Cc3ccccc3)C2)C1c1cccc([N+](=O)[O-])c1 (centres undefined) [benidipine] (10 µM)	0.0303	102% (inactive)
CCCc1cc(C(N)=S)ccn1 [protionamide] (10 µM)	0.198	98% (inactive)
O=C(c1ccc(Nc2nccc(-c3cc4ccccc4s3)n2)cc1)N1CCC(N2CCCC2)CC1 (0.833333 µM)	0.629	56% (active)
NC(N)=O [urea] (10 µM)	-0.168	114% (inactive)
CN(C[C@@H]1COCCO1)S(=O)(=O)Nc1ccc2ccc3ncc(-c4cnn(C)c4)cc3c(=O)c2c1 (0.833333 µM)	0.0936	111% (inactive)
CN1Cc2c(C(=O)OC(C)(C)C)ncn2-c2ccsc2C1=O (10 µM)	-0.00637	102% (inactive)
O=C(CN1CCNCC1)NC1CCCCC1 [esaprazole] (10 µM)	0.0266	104% (inactive)
CC(c1cc2ccccc2s1)N(O)C(N)=O (centres undefined) [zileuton] (10 µM)	0.0704	98.5% (inactive)
O=C(O[C@H]1CN2CCC1CC2)N(Cc1cc(F)c(F)c(F)c1)c1cccc(F)c1 [tarafenacin] (10 µM)	0.371	74% (inactive)
N#Cc1c(N)nc(SCC(N)=O)c(C#N)c1-c1ccc(OCC2CC2)cc1 (10 µM)	-0.0282	108% (inactive)
CO[C@@]1(NC(=O)CSC[C@@H](N)C(=O)O)C(=O)N2C(C(=O)O)=C(CSc3nnnn3C)CS[C@@H]21 [cefminox] (10 µM)	0.045	115% (inactive)
CCCC(CCC)C(=O)Nc1ccn([C@@H]2O[C@H](CO)[C@@H](O)C2(F)F)c(=O)n1 (0.833333 µM)	0.0484	100% (inactive)
CCCCCCCCCCCCCCCCCCCCCC(=O)Nc1ccn([C@@H]2O[C@H](CO)[C@@H](O)[C@@H]2O)c(=O)n1 [enocitabine] (10 µM)	0.135	94.5% (inactive)
COC(=O)Nc1ccc(-c2nc(N3CCOCC3)c3cnn(C4CCN(Cc5cccnc5)CC4)c3n2)cc1 (10 µM)	-0.198	104% (inactive)
CNCCC(Oc1ccccc1OC)c1ccccc1 (centres undefined) [nisoxetine] (10 µM)	0.135	96.5% (inactive)
NC(=S)N/N=C/c1ccncc1 [perchlozone] (10 µM)	-0.0589	114% (inactive)

Compound	morphology score [1]	SARS-CoV-2 infection rate [2]
C[C@]12CC[C@@H]3c4ccc(OC(=O)N(CCCl)CCCl)cc4CC[C@H]3[C@@H]1CC[C@@H]2OP(=O)(O)O [estramustine-phosphate] (10 µM)	0.0729	100% (inactive)
CC[C@H]1OC(=O)C[C@@H](O)[C@H](C)[C@@H](O[C@@H]2O[C@H](C)C[C@H](N(C)C)[C@H]2O)[C@@H](CC=O)C[C@@H](C)C(=O)/C=C/[C@]2(C)O[C@H]2[C@@H]1C [rosamicin] (10 µM)	0.129	96% (inactive)
CC(=O)N1CCN(CCOc2ccc(C3CCN(C4=Nn5c(nnc5C(F)(F)F)CC4)CC3)cc2)CC1 (0.833333 µM)	0.0218	98.5% (inactive)
O=C(O)Cc1cccc2c(=O)cc(-c3ccccc3)oc12 [mitoflaxone] (10 µM)	0.0177	106% (inactive)
CN[C@@H]1[C@H](O)[C@H](NC)[C@H]2O[C@@]3(O)C(=O)C[C@@H](C)O[C@H]3O[C@@H]2[C@H]1O [spectinomycin] (0.833333 µM)	0.0353	102% (inactive)
Nc1cc2c3ccccc3ccc2c2ccccc12 [6-aminochrysene] (10 µM)	0.144	101% (inactive)
CC(C)COc1ccc(CNC(=O)N(Cc2ccc(F)cc2)C2CCN(C)CC2)cc1 [pimavanserin] (10 µM)	0.709	23% (active)
O=C(c1cc(S(=O)(=O)Nc2ccccc2F)c(F)cc1Cl)N1CCN2CCC[C@@H]2C1 (10 µM)	0.0625	104% (inactive)
Cc1ccccc1N(C)C(=O)c1ccc([S+]([O-])c2nccs2)c([N+](=O)[O-])c1 (centres undefined) (0.833333 µM)	-0.0736	81% (inactive)
CCN(CC)CCOc1ccccc1C(=O)CCc1ccccc1 [etafenone] (10 µM)	0.151	97.5% (inactive)
Cc1c(F)cccc1NC(=O)Nc1ccc(Cl)c(S(=O)(=O)[C@H]2CCCNC2)c1O [danirixin] (10 µM)	0.19	98% (inactive)
O=C(Nc1ccccc1F)N[C@H]1N=C(c2ccccc2)c2ccccc2NC1=O (10 µM)	-0.135	113% (inactive)
CCCCCCCCCCCC(=O)N(CCO)CCO [lauric-diethanolamide] (10 µM)	-0.121	108% (inactive)
Cc1ccc(-c2ccc(F)cc2COc2ccc(CCC(=O)O)cc2)cc1 (10 µM)	-0.174	100% (inactive)
NC(=O)c1cccc(-c2cccc(OC(=O)NC3CCCCC3)c2)c1 (10 µM)	0.00303	104% (inactive)
O=C(Nc1cccc2c(=O)cc(-c3nnn[nH]3)oc12)c1ccc(OCCCCc2ccccc2)cc1 [pranlukast] (10 µM)	0.0454	111% (inactive)
CC(=O)N(CC(O)CO)c1c(I)c(C(=O)NCC(O)CO)c(I)c(C(=O)NCC(O)CO)c1I (centres undefined) [iohexol] (10 µM)	0.142	104% (inactive)
COc1ccc2c(c1)C(C(=O)N(Cc1ccc(N(C)C)cc1)c1ccc(C(C)C)cc1)CCC2 (centres undefined) (10 µM)	0.106	85.5% (inactive)
CC[C@@H]1C(=O)N(C)c2cnc(Nc3ccc(C(=O)N[C@H]4CC[C@H](N5CCN(CC6CC6)CC5)CC4)cc3OC)nc2N1C(C)C [volasertib] (10 µM)	-0.314	104% (inactive)

Compound	morphology score [1]	SARS-CoV-2 infection rate [2]
CN[C@@H](C)C(=O)N[C@H](C(=O)N1CCC[C@H]1C(=O)N[C@H]1c2ccccc2C[C@H]1OCC#CC#CCO[C@@H]1Cc2ccccc2[C@@H]1NC(=O)[C@@H]1CCCN1C(=O)[C@@H](NC(=O)[C@H](C)NC)C1CCCCC1)C1CCCCC1 (10 µM)	-0.161	112% (inactive)
c1ccc(Cn2c(-c3ccc(OC[C@H](C4CCNCC4)n4c(-c5ccccc5)nc5ccccc54)cc3)nc3ccccc32)cc1 [deltarasin] (0.833333 µM)	0.147	96% (inactive)
CCCN(CCC)C(=O)C(CCC(=O)OCCCN1CCN(CCOC(=O)Cc2c(C)n(C(=O)c3ccc(Cl)cc3)c3ccc(OC)cc23)CC1)NC(=O)c1ccccc1 (centres undefined) [proglumetacin] (10 µM)	0.0923	99.5% (inactive)
CN1C(=O)/C(=C2/C(=O)Nc3ccccc32)c2ccccc21 [meisoindigo] (0.833333 µM)	0.0882	96.5% (inactive)
O=C1CCc2cc(OCCCCc3nnnn3C3CCCCC3)ccc2N1 [cilostazol] (10 µM)	-0.112	110% (inactive)
CN1CCC2=C(C1)C(c1ccccc1)c1ccccc12 (centres undefined) [phenindamine] (10 µM)	-0.171	112% (inactive)
O=C(/C=C/c1ccc(O)c(O)c1)O[C@H](Cc1ccc(O)c(O)c1)C(=O)O [rosmarinic-acid] (10 µM)	0.152	94.5% (inactive)
COc1cccc(C(=O)CCN[C@@H](C)[C@H](O)c2ccccc2)c1 [oxyfedrine] (10 µM)	0.217	102% (inactive)
COc1ccc2c(Oc3ccc(NC(=O)c4c(C)n(CC(C)(C)O)n(-c5ccccc5)c4=O)nc3)ccnc2c1 (10 µM)	0.316	98% (inactive)
COc1ccc(CN(CCN(C)C)c2ncccn2)cc1 [thonzylamine] (10 µM)	0.0251	110% (inactive)
CC1=CC[C@@H](C(C)(C)O)C[C@@H]1O [sobrepin] (10 µM)	-0.0987	114% (inactive)
Cc1cc(Nc2nc(N[C@@H](C)c3ccc(F)cc3)c(C#N)cc2F)n[nH]1 (10 µM)	-0.0459	110% (inactive)
CCC(=O)O[C@]1(C(=O)CCl)[C@@H](C)C[C@H]2[C@@H]3CCC4=CC(=O)C=C[C@]4(C)[C@@]3(F)[C@@H](O)C[C@@]21C [clobetasol-propionate] (10 µM)	0.00072	105% (inactive)
COc1cc(CCc2cc(NC(=O)c3ccc(N4CC(C)NC(C)C4)cc3)n[nH]2)cc(OC)c1 (centres undefined) (10 µM)	0.373	79.5% (inactive)
COc1ccc2cc1Oc1ccc(cc1)C[C@H]1c3cc(c(OC)cc3CCN1C)Oc1c(OC)c(OC)cc3c1[C@H](C2)N(C)CC3 [tetrandrine] (10 µM)	0.509	12% (active)
CCOc1ccc(Cc2cc([C@@H]3O[C@H](SC)[C@@H](O)[C@H](O)[C@H]3O)ccc2Cl)cc1 [sotagliflozin] (10 µM)	-0.0387	114% (inactive)
COc1cn(-c2ccc(-n3cccn3)cc2F)nc(-c2ccnn2-c2ccccc2)c1=O (10 µM)	0.0337	112% (inactive)
CCC[C@H]1C(=O)N2C(N(C)C)=Nc3ccc(C)cc3N2C1=O [azapropazone] (10 µM)	0.165	94% (inactive)
NC1(Cc2ccc(Cl)cc2)CCN(c2ncnc3[nH]ccc23)CC1 (0.833333 µM)	0.535	99.5% (inactive)
